Bioassay records (PubChem)
Sampled rows, rich in hits. Any-hit rate of the full collection: about 2.2%.
DENV2 CPE: inhibitors of DENV2 cytopathic effect. hit rate 1.7% among 350,000. DENV2-infected cells, cytopathic effect rescue, plate reader. AID 651640. CPE inhibition, % at 9.99 µM; in the data active = CPE inhibition above about 20%, passing the limit was not always enough; inconclusive = no clear call, values can overlap the other calls; tested in BHK-21 cells
PGC1a acetyl inh: lowers PGC1a acetylation signal in U2OS cells; AlphaScreen anti-acetyl-lysine; with virally co-expressed GCN5 acetyltransferase; inhibition, % at 15.6 µM; hit rate 0.17% among 350,000; AID 651687;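 active = every replicate shows inhibition of at least 40%; inconclusive = mean inhibition at least 40% but some replicate below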
PvdQ inh: blocks Pseudomonas aeruginosa PvdQ acylase activity | purified PvdQ acylase, fluorescence plate reader | inhibition, % at 10 µM | hit rate 0.063% among 340,000 | AID 488965; in the data active = inhibition above about 30%, passing the limit was not always enough; inconclusive = no clear call, values can overlap the other calls
C2C12 statin: suppression of simvastatin myotoxicity; C2C12 myotubes + simvastatin, ATP luminescence, 48 h; scaled: DMSO 0, geranylgeraniol control 100; hit rate 0.78% among 330,000; rescue of ATP level, % at 7.49 µM;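 active = mean ATP rescue above about 67%, or every replicate alone reaching that limit, limit read from the data, passing the limit was not always enough; inconclusive = no clear call, values can overlap the other calls; inactive = mean under the limit and some replicate under it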;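 also: myotubes were challenged with 10 µM simvastatin during compound exposure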
miR122 inh: blocks miR-122 activity in Huh7 sensor cells; Huh7 miR-122 Renilla luciferase sensor, 48 h; neutral wells = 0, positive control = 100; activation (reporter increase), % at 12.5 µM; hit rate 0.3% among 340,000;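 active = mean replicate activation score at least 90 and every replicate individually at or above 90; inconclusive = only one of the two criteria met; inactive = neither criterion met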;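 also: higher luciferase means less miR-122 activity so hits act as miR-122 inhibitors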
Large screens that a line does not name were inactive; ! = not confirmed by another sample.

CCOC(=O)C1CCCN(c2c(N3CCOCC3)c(=O)c2=O)C1 (stereo not given)	DENV2 CPE 46
C[C@H](CO)N1C[C@H](C)[C@H](CN(C)C(=O)C2CC2)Oc2ncc(C#CC3CCCC3)cc2C1=O	none (no result: PvdQ inh)
CNC[C@H]1Oc2ncc(Br)cc2C(=O)N([C@H](C)CO)C[C@@H]1C	none (no result: PvdQ inh)
CCC(=O)N(C)C[C@H]1Oc2cc(-c3cccc(OC)c3)ccc2S(=O)(=O)N([C@@H](C)CO)C[C@@H]1C	none (no result: PvdQ inh)
O=S(=O)(NCc1cccnc1)c1ccc(Cl)c2ccccc12	miR122 inh 175
COc1cc(C(=O)OCC(=O)NCc2ccco2)cc(OC)c1OC	none (no result: DENV2 CPE)
Cn1c(=O)c2c(nc(NC3CCCCC3)n2CC(O)COc2ccccc2)n(C)c1=O (stereo not given)	C2C12 statin 81.0 (no result: DENV2 CPE)
CNC(=O)C[C@H]1CC[C@H]2[C@H](COc3ccc(NC(=O)Nc4cc(C)cc(C)c4)cc3C(=O)N2C)O1	DENV2 CPE 46.2 (no result: PvdQ inh)
C/C=C/c1cnc2c(c1)C(=O)N([C@@H](C)CO)C[C@@H](C)[C@H](CN(C)Cc1ccc(F)cc1)O2	DENV2 CPE inconclusive (no result: PvdQ inh)
C[C@@H]1CN([C@H](C)CO)C(=O)c2cccc(NC(=O)C3CCOCC3)c2O[C@@H]1CN(C)Cc1ccc(C(=O)Nc2ccccc2N)cc1	DENV2 CPE 46.6, C2C12 statin 110.1 (no result: PvdQ inh)
N#Cc1nc(COc2ccccc2)oc1N1CCOCC1	C2C12 statin 106 (no result: DENV2 CPE)
Cc1ccc(C(=O)OCC(=O)Nc2ccccc2C(F)(F)F)cc1S(=O)(=O)N1CCCCC1	DENV2 CPE 101
COc1ccc(-c2ccc([C@H]3[C@H]4CN(S(=O)(=O)c5cccs5)CCCCN4[C@H]3CO)cc2)cc1	none (no result: PvdQ inh, C2C12 statin)
CN(C)CC(=O)Nc1ccc2c(c1)[C@H]1C[C@@H](CC(=O)N(C)C)O[C@H](CO)[C@H]1O2	none (no result: PvdQ inh)
c1ccc2c(c1)CCOC2CNCCCN1CCCCC1 (stereo not given)	C2C12 statin 91 (no result: DENV2 CPE)
Cc1ccccc1OCc1nnc(SCc2cc(=O)[nH]c3ccccc23)n1-c1ccccc1	DENV2 CPE inconclusive
COc1ccccc1-c1cn(CC[C@@H]2CC[C@H](NC(=O)C3CCOCC3)[C@@H](CO)O2)nn1	none (no result: PvdQ inh)
CCN1CCc2c(sc(NC(=O)c3ccc(S(=O)(=O)N(C)c4ccccc4)cc3)c2C(=O)NC)C1	none (no result: DENV2 CPE, PGC1a acetyl inh, miR122 inh)
CN(C)CC#Cc1ccc([C@@H]2[C@H](CO)N3C(=O)CN(C(=O)Cc4ccccc4)C[C@@H]23)cc1	none (no result: PvdQ inh, C2C12 statin, miR122 inh)
CO[C@@H]1CN(C)C(=O)c2cc(NS(C)(=O)=O)ccc2OC[C@H](C)N(C(=O)CN(C)C)C[C@@H]1C	DENV2 CPE 76 (no result: PvdQ inh)
CC(C)c1ccc(NC(=O)[C@H]2CSCN2C(=O)[C@@H]2CCC(=O)N2)cc1	C2C12 statin 109
C[C@@H]1CN([C@H](C)CO)C(=O)c2cc(NC(=O)Nc3ccccc3)ccc2O[C@@H](C)CCCCO[C@@H]1CN(C)Cc1ccc(Cl)c(Cl)c1	C2C12 statin 117 (no result: PvdQ inh)
CC(=O)Nc1ccc(/C=N/NS(=O)(=O)c2cc(C)ccc2C)cc1	miR122 inh 464 (no result: C2C12 statin)
COc1cc(NC(=O)c2cccs2)c(C(=O)OCC(=O)NCc2ccco2)cc1OC	C2C12 statin 105 (no result: DENV2 CPE)
CCCN1C[C@H](C)[C@@H](OC)CN(C)C(=O)c2cc(NC(=O)C3CCC3)ccc2OC[C@H]1C	none (no result: DENV2 CPE, PvdQ inh)
Cc1ccc(OCc2nnc(SCc3cc(=O)[nH]c4ccccc34)n2-c2ccccc2)cc1	DENV2 CPE 60.3 (no result: PGC1a acetyl inh, C2C12 statin, miR122 inh)
Cc1ccccc1-c1ccc(C2[C@@H]3CN(C(=O)C4CCOCC4)C[C@H]2N3)cc1 (stereo not given in full)	none (no result: PvdQ inh, C2C12 statin, miR122 inh)
CO[C@H]1CN(C)C(=O)c2cc(NC(=O)NC3CCCC3)ccc2OC[C@@H](C)N(CC2CC2)C[C@@H]1C	none (no result: PvdQ inh, C2C12 statin, miR122 inh)
C[C@@H]1CN([C@H](C)CO)C(=O)c2cc(NC(=O)Nc3ccc4c(c3)OCO4)ccc2O[C@@H](C)CCCCO[C@H]1CN(C)S(=O)(=O)c1cn(C)cn1	none (no result: PvdQ inh, C2C12 statin)
CCOC(=O)c1sc(NCC2CCCO2)nc1C (stereo not given)	C2C12 statin 113 (no result: DENV2 CPE)
Cc1ccc(Cc2c(-c3ccccc3)nc3c4ccccc4ccn23)cc1	none (no result: PGC1a acetyl inh, PvdQ inh, C2C12 statin, miR122 inh)
